Assay outcomes as filed in PubChem.
Luciferase inh – blocks Photinus pyralis firefly luciferase activity | AID 411 | purified firefly luciferase, luminescence, 8 min | Potency, µM (doses to about 57.1 µM), actives largely listed as inhibitors | 72,000 compounds, 2.2% hits; further: nearly all actives have a fitted effect of over 40% in size
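Firefly luciferase (PKLight detection mix) with 10 uM ATP in pH 7.2 imidazole buffer (KCl, MgCl2, Tween 20, BSA). Compounds tested across a concentration series (qHTS). Luminescence read after 8 min at ambient temperature.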
Bst PK mod – pyruvate kinase (B. stearothermophilus) modulation | Potency, µM | purified pyruvate kinase, luminescence ATP production; ribose 5-phosphate activator present at AC10 | 51,000 compounds, 1.2% hits; in the data active means potency below about 11 µM; inconclusive means mostly about 12 µM to 25 µM;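 the screen sought inhibitors and activators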
HEK293 cAMP cs – parental HEK293 cAMP activation (counter-screen); parental HEK293 CNG cAMP sensor, membrane potential fluorescence; Potency, µM (titrated, usually from 57.1 µM), hits mostly activators; 73,000 compounds, 2.5% hits; further: nearly all actives have a fitted effect of over 55% in size
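Parental HEK 293 cells stably expressing a modified CNG channel (no TSHR) report cAMP rise as membrane depolarization. Membrane potential dye with 100 uM RO 20-1724 was loaded for 60 min at room temperature, then compound added for 30 min; fluorescence read at 590 nm.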
Tau fil binding – binders of human tau filaments. P10636. recombinant tau filaments, thioflavin S fluorescence, 15 h; filaments grown with octadecylsulfate alongside compound. Potency, µM (doses to about 57.1 µM). 71,000 compounds, 2% hits;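 further: actives lower thioflavin S fluorescence by blocking filaments or displacing dye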
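ThS-based fibril read: tau 1 uM final, inducer ODS 30 uM final, 37 C for 15 h, ex 450/em 510 nm.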
ALOX15 inhib – inhibitors of human 15-lipoxygenase (ALOX15) | AID 887 | purified 15hLO-1, xylenol orange hydroperoxide absorbance | 74,000 compounds, 1.4% hits | P16050 | Potency, µM (highest dose often 57.1 µM), usual class: inhibitors; further: nearly all actives have a fitted effect of over 55% in size
Target sequence (P16050 whole entry, looked up): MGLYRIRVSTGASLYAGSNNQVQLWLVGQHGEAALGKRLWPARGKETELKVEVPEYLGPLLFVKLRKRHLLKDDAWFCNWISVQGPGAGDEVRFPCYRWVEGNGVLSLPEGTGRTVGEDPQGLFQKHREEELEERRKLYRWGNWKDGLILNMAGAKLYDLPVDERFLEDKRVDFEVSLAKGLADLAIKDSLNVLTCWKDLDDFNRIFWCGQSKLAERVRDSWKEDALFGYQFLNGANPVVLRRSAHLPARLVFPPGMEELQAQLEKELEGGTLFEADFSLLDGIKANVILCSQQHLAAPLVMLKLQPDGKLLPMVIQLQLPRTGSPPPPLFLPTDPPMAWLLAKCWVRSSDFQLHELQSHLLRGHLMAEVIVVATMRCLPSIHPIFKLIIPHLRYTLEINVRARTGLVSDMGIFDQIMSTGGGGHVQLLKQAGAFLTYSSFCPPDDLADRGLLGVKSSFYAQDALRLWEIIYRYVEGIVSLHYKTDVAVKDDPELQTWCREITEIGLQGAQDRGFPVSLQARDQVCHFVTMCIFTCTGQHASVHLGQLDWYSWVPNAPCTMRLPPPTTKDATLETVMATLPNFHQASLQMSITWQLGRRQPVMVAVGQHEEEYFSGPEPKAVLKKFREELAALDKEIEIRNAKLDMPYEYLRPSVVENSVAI
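Purified human 15hLO-1 (40 nM final) in 25 mM Hepes pH 7.5, 0.01% Triton X-100 was preincubated with compound 15 min at room temperature, then reacted 6 min with 50 uM arachidonic acid; hydroperoxide detected by Fe-XO, 573/405 nm absorbance ratio.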
TSHR ag – agonists of human thyroid stimulating hormone receptor; HEK293-CNG-TSHR cells (CNG channel as cAMP sensor), membrane potential dye, cAMP; AID 926; P16473; 73,000 compounds, 0.48% hits; Potency, µM (highest dose often 57.1 µM), most hits filed as activators; active means well fitted activation curve with a large enough effect in the main read-out, with a control signal flat, not every such curve was filed as active; inconclusive means small, poorly fitted or top-dose-only effect, or a change in a side signal; inactive means no such curve, though single readings can be large or run the other way; reference of the percent scale not stated here;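 further: the control signal comes from parental cells without the receptor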
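cAMP rise detected as CNG-channel membrane depolarization by fluorescent dye (emission 590 nm), 30 min after compound, following 60 min dye loading containing 100 uM RO 20-1724 at room temperature. Cells: TSHR/CNG HEK 293, with parental CNG HEK 293 as control.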
Of the large screens only hits and unclear results are named; the others gave an inactive call. Compounds with a hit are over-represented: about 7.8% of the library has one in this group of screens. Unless noted, the call rests on the fitted dose curve; in most records, active means well fitted curve in the direction sought with a large enough effect; inconclusive means small, poorly fitted or top-dose-only effect, or another doubt; inactive means no such curve, though single readings can be large; an effect the other way counts as inactive or inconclusive.

COc1cc(C(=O)Nc2nc(-c3cccs3)cs2)cc(OC)c1OC	HEK293 cAMP cs inconclusive, ALOX15 inhib 16µM, TSHR ag inconclusive
Cc1cc(C)c2c(=O)n(CC(=O)NCCCN3CCOCC3)sc2n1	Luciferase inh 13µM, HEK293 cAMP cs inconclusive, ALOX15 inhib inconclusive, TSHR ag inconclusive (no result: Bst PK mod)
Cc1ccc(S(=O)(=O)Oc2cc(S(=O)(=O)O)cc3cc(S(=O)(=O)O)cc(N)c23)cc1	none (no result: Bst PK mod)
O=c1c(-c2ccc(Cl)cc2)nc2cnc(N3CCNCC3)nc2n1Cc1ccc(F)cc1	none (no result: Bst PK mod)
COc1ccc(C(c2nnnn2C2CCCC2)N2CCc3ccccc3C2)cc1OC (stereo not drawn)	HEK293 cAMP cs 7.94µM, TSHR ag inconclusive
Cc1ccc2c(CC(=O)NCc3ccco3)coc2c1C	TSHR ag 20µM
COc1ccccc1-c1ccc2ncnc(N3CCOCC3)c2c1	HEK293 cAMP cs inconclusive, TSHR ag inconclusive (no result: Bst PK mod)
COc1cc(-c2nnc(SCC(=O)c3ccccc3)o2)cc(OC)c1OC	none
O=C(Nc1ccc(N2CCOCC2)c(Cl)c1)C1CCCCC1	HEK293 cAMP cs 25µM, TSHR ag inconclusive (no result: Bst PK mod)
Clc1c(CSc2nc3ccccc3o2)nc2ccccn12	Luciferase inh inconclusive, HEK293 cAMP cs inconclusive, TSHR ag inconclusive (no result: Bst PK mod)
CC(C)(CO)N1CCN(C(=S)Nc2ccccc2)CC1	none (no result: Bst PK mod)
Cc1ccc(C)c(NC(=O)c2ccc3c(c2)N(Cc2ccc(F)cc2)C(=O)CS3=O)c1 (stereo not drawn)	HEK293 cAMP cs 32µM, TSHR ag inconclusive (no result: Bst PK mod)
CCOC(=O)c1cccc(NC(=O)CSc2nnc(C3CCCCC3)n2CC)c1	HEK293 cAMP cs 25µM, ALOX15 inhib inconclusive, TSHR ag inconclusive
CC1CN(c2nc3ccccn3c(=O)c2/C=C(\C#N)S(=O)(=O)c2ccccc2)CC(C)O1 (stereo not drawn)	Tau fil binding 20µM
CCCC[C@@H]1C[C@H]1C(NC(=O)c1cccs1)c1ccc(C(F)(F)F)cc1 (stereo partly drawn)	HEK293 cAMP cs inconclusive, TSHR ag inconclusive (no result: Luciferase inh, Bst PK mod, ALOX15 inhib)
COc1cccc(C=Nc2cc(C)on2)c1O	none (no result: Bst PK mod)
CCCCn1c(SCC(=O)c2cc(OC)ccc2OC)nc2cc(S(N)(=O)=O)ccc21	HEK293 cAMP cs 25µM, TSHR ag inconclusive
COC(=O)c1ccccc1NC(=O)CSc1nnnn1C1CCCCC1	none
COC(=O)C1(Cc2ccccc2)C=C2C(=C(C(C)C)C(=O)C2C)CN1 (stereo not drawn)	HEK293 cAMP cs inconclusive, TSHR ag inconclusive (no result: Luciferase inh, Bst PK mod, ALOX15 inhib)
CC(=O)Nc1ccc(S(=O)(=O)NCCc2cc3c(C)ccc(C)c3[nH]c2=O)cc1	HEK293 cAMP cs 25µM, TSHR ag inconclusive (no result: Bst PK mod)
CCCSc1nnc2nc3c(nn12)c1ccccc1n3C	Tau fil binding 16µM (no result: Bst PK mod)
COc1ccccc1N1CCN(C(=O)c2ccc3nc(-c4ccco4)c(-c4ccco4)nc3c2)CC1	Tau fil binding 3.16µM, ALOX15 inhib 20µM
CCC(C)[C@@H](C(=O)Nc1ccc2c(c1)OCO2)N1Cc2ccccc2C1=O (stereo partly drawn)	Tau fil binding 25µM (no result: Bst PK mod)
CN1CCc2c(cc(O)c(O)c2Cl)[C@H](c2cccc(Cl)c2)C1	HEK293 cAMP cs inconclusive, ALOX15 inhib 15.8µM, TSHR ag inconclusive (no result: Bst PK mod)
N=C(N)SCCON1C(=O)c2ccccc2C1=O	none (no result: Bst PK mod)
CC(C)N(CCCNC(=O)C1CCN(S(=O)(=O)N2CCOCC2)CC1)Cc1ccccc1	none
Cc1cc2c(s1)CCCCC(=O)N2	HEK293 cAMP cs inconclusive, TSHR ag inconclusive (no result: Luciferase inh, Bst PK mod, Tau fil binding)
O=C(Cc1ccccc1)Nc1nc(-c2cccs2)cs1	none (no result: Bst PK mod)
C/C(=C\c1ccccc1)CN1CCN(c2ccccc2)CC1	HEK293 cAMP cs inconclusive, ALOX15 inhib 16µM, TSHR ag inconclusive (no result: Bst PK mod)
O=C(Nc1ccc(N2CCOCC2)c(Cl)c1)c1ncn[nH]1	Luciferase inh 20µM (no result: Bst PK mod)
Cc1ccc(N=c2oc3cc(O)ccc3cc2C(N)=O)cc1	Luciferase inh 13µM, Bst PK mod 9.3, ALOX15 inhib inconclusive
Clc1ccccc1-c1nc(N2CCNCC2)c2ccccc2n1	none (no result: Bst PK mod)
COc1ccccc1CN1CC[C@@]2(CCCN(C(=O)c3cnccn3)C2)C1	none (no result: Bst PK mod)
Cc1ccc(-c2cc(C(=O)N3CCCC3)no2)cc1	Luciferase inh 4µM, Bst PK mod 7.9, TSHR ag inconclusive
COc1ccc(C(=O)CN2C(=O)c3ccccc3C2=O)c(OC)c1C	none
CCCn1c(C)cc(C(=O)CN2C(=O)c3ccccc3C2=O)c1C	Luciferase inh 16µM (no result: Bst PK mod)
C=C(C)C(=O)OCCCCCC	TSHR ag inconclusive (no result: Luciferase inh, Bst PK mod)
O=c1oc2ccccc2cc1-c1nc2ccccc2o1	Luciferase inh 15.8µM, Bst PK mod inconclusive
